What was measured:
Test in all cases: log2 ratio of Biotin-Ahx-Ub-VS probe labelling (compound/DMSO); higher = less target engagement, active = hit call of the paper (q ≤ 0.05, log2 ratio ≤ -1)
Conditions in all cases: treatment time: 3 h
[1] = compound: CCC1N(CCc2sccc12)C(=O)CCl
How it was run: (§1)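 For activity-based profiling, 495 µg portions of HEK293T lysate in Tris/CHAPS/IGEPAL buffer with protease inhibitors were treated in triplicate with compound at 50 or 200 µM or with DMSO for 3 h. A 1 h incubation with Biotin-Ahx-Ub-VS (0.5 µM final) followed, then NeutrAvidin enrichment, LysC and trypsin digestion and diaPASEF LC-MS/MS. The compound/DMSO base-two log ratios were averaged from median-normalised label-free quantities using an unpaired t-test. Proteins needed at least 2 unique peptides to be included.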

[2] = compound: CN1c2ccccc2C(CS1(=O)=O)NC(=O)CCl
How it was run: as §1

[3] = compound: Cl.ClCC(=O)N1CCc2ncncc2C1
How it was run: as §1

[4] = compound: Cl.Cn1ncc2C(CCCc12)NC(=O)CCl
How it was run: as §1

[5] = compound: ClCC(=O)NC1CCOc2ccccc12
How it was run: as §1

[6] = compound: ClCC(=O)NC1CCCc2ccccc12
How it was run: (§2)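 In triplicate, 495 µg portions of HEK293T lysate in Tris/CHAPS/IGEPAL buffer with protease inhibitors received compound across a concentration series or vehicle for 3 h, followed by 1 h with 0.5 µM final Biotin-Ahx-Ub-VS. After NeutrAvidin enrichment and LysC/trypsin digestion, the labelled deubiquitinases were measured by diaPASEF LC-MS/MS and quantified label-free in Spectronaut with global-median normalisation. Each value is an average compound-to-vehicle ratio from an unpaired t-test, expressed as log2 and restricted to proteins having two or more unique peptides.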

[7] = compound: ClCC(=O)N[C@@H]1CCCc2ccccc12
How it was run: as §2

[8] = compound: ClCC(=O)N[C@H]1CCCc2ccccc12
How it was run: as §2

[9] = compound: CCC1N(CCc2cc(OC)c(Cl)cc12)C(=O)CCl
How it was run: as §1

[10] = compound: CCCC1N(CCc2cc(OC)c(OC)cc12)C(=O)CCl
How it was run: as §1

[11] = compound: CN(Cc1cccc(Br)c1)C(=O)CCl
How it was run: as §1

[12] = compound: CN(Cc1cccc(OCc2ccccc2C)c1)C(=O)CCl
How it was run: as §1

[13] = compound: CN(Cc1ccccc1)C(=O)CCl
How it was run: as §1

[14] = compound: COc1ccc(CN(C)C(=O)CCl)cc1
How it was run: as §1

[15] = compound: COc1cccc(CN(CCCc2ccccc2)C(=O)CCl)c1
How it was run: as §1

[16] = compound: ClCC(=O)N1CCc2cc(Cl)c(Cl)cc2C1
How it was run: as §1

[17] = compound: ClCC(=O)N1CCc2nc(ncc2C1)-c1ccccc1
How it was run: as §1

[18] = compound: ClCC(=O)N1CCc2nocc2C1
How it was run: as §1

[19] = compound: ClCC(=O)N1CCc2scc(Br)c2C1
How it was run: as §1

[20] = compound: ClCC(=O)NC(C1CCCC1)c1cccs1
How it was run: as §1

Measured: log2 ratio of Biotin-Ahx-Ub-VS probe labelling

OTUD6B (UniProt Q8N6M0)
Sequence of UniProt Q8N6M0 (Q8N6M0 whole entry): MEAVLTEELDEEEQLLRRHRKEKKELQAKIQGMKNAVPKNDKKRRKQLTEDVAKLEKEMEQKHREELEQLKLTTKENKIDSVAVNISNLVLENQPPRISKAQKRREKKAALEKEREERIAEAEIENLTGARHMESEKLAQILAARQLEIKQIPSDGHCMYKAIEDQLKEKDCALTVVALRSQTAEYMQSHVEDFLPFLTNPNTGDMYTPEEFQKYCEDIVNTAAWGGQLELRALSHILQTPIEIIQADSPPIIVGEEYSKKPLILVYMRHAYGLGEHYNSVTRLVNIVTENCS
inactive: [1]; compound concentration: 50uM -0.125 | [1]; compound concentration: 200uM -0.283 | [2]; compound concentration: 50uM -0.286 | [2]; compound concentration: 200uM -0.251 | [3]; compound concentration: 50uM -0.254 | [3]; compound concentration: 200uM -0.722 | [4]; compound concentration: 50uM 0.122 | [4]; compound concentration: 200uM -0.00452 | [5]; compound concentration: 50uM 0.0287 | [5]; compound concentration: 200uM -0.0666 | [6]; compound concentration: 0.78uM -0.127 | [6]; compound concentration: 1.56uM -0.0797 | [6]; compound concentration: 3.13uM -0.201 | [6]; compound concentration: 6.25uM -0.105 | [6]; compound concentration: 12.5uM -0.198 | [6]; compound concentration: 25uM -0.128 | [6]; compound concentration: 50uM -0.0883 | [6]; compound concentration: 100uM -0.038 | [6]; compound concentration: 200uM -0.209 | [7]; compound concentration: 0.78uM -0.264 | [7]; compound concentration: 1.56uM -0.2 | [7]; compound concentration: 3.13uM -0.167 | [7]; compound concentration: 6.25uM -0.186 | [7]; compound concentration: 12.5uM -0.156 | [7]; compound concentration: 25uM -0.268 | [7]; compound concentration: 50uM -0.175 | [7]; compound concentration: 100uM -0.224 | [7]; compound concentration: 200uM -0.168 | [8]; compound concentration: 0.78uM -0.139 | [8]; compound concentration: 1.56uM -0.177 | [8]; compound concentration: 3.13uM -0.0832 | [8]; compound concentration: 6.25uM -0.0276 | [8]; compound concentration: 12.5uM -0.0686 | [8]; compound concentration: 25uM -0.159 | [8]; compound concentration: 50uM 0.0307 | [8]; compound concentration: 100uM -0.0663 | [8]; compound concentration: 200uM -0.229 | [9]; compound concentration: 50uM 0.0279 | [9]; compound concentration: 200uM -0.78 | [10]; compound concentration: 50uM -0.398 | [10]; compound concentration: 200uM -0.676 | [11]; compound concentration: 50uM -0.133 | [11]; compound concentration: 200uM -0.53 | [12]; compound concentration: 50uM -0.59 | [12]; compound concentration: 200uM -0.817 | [13]; compound concentration: 50uM -0.257 | [13]; compound concentration: 200uM -0.515 | [14]; compound concentration: 50uM -0.181 | [14]; compound concentration: 200uM -0.334 | [15]; compound concentration: 50uM -0.28 | [15]; compound concentration: 200uM -0.784 | [16]; compound concentration: 50uM 0.0579 | [17]; compound concentration: 50uM 0.00143 | [17]; compound concentration: 200uM -0.718 | [18]; compound concentration: 50uM -0.255 | [18]; compound concentration: 200uM -0.521 | [19]; compound concentration: 50uM -0.125 | [20]; compound concentration: 50uM 0.0378 | [20]; compound concentration: 200uM -0.153
active: [16]; compound concentration: 200uM -1.26 | [19]; compound concentration: 200uM -1.1

USP9X (UniProt Q93008)
Sequence of UniProt Q93008 (Q93008 whole entry): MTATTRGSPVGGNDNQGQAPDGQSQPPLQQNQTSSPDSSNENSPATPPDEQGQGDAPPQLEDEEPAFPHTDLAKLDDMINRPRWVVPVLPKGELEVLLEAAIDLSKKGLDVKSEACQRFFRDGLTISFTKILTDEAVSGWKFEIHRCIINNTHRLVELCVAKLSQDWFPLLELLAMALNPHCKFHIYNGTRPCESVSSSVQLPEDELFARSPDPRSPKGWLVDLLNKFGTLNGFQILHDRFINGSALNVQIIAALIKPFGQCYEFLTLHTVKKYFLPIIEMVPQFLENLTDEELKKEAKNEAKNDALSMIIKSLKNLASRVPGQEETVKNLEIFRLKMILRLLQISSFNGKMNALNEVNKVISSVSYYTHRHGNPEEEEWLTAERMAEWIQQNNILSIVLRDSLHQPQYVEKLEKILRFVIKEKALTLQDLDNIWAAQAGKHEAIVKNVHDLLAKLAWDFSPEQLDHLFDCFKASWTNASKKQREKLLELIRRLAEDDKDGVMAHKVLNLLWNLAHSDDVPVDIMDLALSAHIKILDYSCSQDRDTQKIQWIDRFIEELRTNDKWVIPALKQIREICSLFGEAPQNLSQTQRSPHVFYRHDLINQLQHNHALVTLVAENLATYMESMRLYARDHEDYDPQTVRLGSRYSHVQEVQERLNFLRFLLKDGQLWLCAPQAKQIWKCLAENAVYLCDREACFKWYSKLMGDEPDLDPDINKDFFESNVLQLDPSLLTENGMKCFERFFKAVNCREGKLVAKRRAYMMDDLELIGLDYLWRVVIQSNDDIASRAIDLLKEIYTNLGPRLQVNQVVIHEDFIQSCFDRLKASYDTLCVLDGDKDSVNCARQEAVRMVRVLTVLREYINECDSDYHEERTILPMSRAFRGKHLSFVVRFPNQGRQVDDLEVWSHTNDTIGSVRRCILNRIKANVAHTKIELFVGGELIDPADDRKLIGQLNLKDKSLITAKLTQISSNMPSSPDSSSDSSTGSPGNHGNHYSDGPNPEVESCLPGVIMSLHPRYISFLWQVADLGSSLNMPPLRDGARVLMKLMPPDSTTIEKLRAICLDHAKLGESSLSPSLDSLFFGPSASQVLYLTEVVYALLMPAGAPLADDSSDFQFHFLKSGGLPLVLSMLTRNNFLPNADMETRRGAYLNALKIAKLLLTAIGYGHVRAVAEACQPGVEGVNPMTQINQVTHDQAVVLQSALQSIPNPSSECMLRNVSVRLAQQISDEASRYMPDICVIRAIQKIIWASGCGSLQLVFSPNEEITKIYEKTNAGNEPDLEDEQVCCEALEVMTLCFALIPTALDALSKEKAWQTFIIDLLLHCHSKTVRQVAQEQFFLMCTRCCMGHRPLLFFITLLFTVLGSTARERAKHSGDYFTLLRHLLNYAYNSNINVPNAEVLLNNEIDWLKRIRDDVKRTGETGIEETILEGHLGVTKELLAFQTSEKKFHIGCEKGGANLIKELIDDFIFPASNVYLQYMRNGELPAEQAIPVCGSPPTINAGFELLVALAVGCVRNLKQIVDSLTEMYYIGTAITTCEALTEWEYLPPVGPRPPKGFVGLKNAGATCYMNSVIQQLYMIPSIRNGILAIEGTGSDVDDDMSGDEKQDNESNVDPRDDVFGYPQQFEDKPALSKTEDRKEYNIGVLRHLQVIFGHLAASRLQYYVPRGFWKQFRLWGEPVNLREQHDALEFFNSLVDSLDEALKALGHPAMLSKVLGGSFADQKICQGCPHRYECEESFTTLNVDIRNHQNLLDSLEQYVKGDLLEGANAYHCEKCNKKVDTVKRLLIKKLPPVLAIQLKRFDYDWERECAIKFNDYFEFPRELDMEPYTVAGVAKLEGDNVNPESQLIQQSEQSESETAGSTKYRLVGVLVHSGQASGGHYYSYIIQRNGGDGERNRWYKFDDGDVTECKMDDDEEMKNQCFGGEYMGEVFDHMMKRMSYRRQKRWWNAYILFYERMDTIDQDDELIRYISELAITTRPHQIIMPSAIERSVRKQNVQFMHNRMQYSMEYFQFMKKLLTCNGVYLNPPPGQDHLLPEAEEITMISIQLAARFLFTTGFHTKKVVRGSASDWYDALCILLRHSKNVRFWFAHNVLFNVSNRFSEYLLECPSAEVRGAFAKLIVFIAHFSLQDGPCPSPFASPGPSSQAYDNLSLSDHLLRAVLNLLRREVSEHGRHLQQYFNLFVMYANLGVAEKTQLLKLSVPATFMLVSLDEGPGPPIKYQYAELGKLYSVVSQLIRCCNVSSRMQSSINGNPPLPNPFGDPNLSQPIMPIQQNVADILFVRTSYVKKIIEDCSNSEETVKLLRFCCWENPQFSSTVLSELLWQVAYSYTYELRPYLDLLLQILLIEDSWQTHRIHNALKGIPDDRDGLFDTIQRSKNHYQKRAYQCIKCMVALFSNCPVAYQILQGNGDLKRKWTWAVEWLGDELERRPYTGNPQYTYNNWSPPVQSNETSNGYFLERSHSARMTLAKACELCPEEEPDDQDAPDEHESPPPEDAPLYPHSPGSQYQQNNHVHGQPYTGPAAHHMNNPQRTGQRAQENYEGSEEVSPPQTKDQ
inactive: [1]; compound concentration: 50uM -0.0428 | [1]; compound concentration: 200uM -0.401 | [2]; compound concentration: 50uM -0.081 | [2]; compound concentration: 200uM -0.107 | [3]; compound concentration: 50uM -0.026 | [3]; compound concentration: 200uM -0.376 | [4]; compound concentration: 50uM 0.251 | [4]; compound concentration: 200uM 0.139 | [5]; compound concentration: 50uM 0.133 | [5]; compound concentration: 200uM -0.133 | [6]; compound concentration: 0.78uM -0.00765 | [6]; compound concentration: 1.56uM 0.093 | [6]; compound concentration: 3.13uM -0.0291 | [6]; compound concentration: 6.25uM 0.0092 | [6]; compound concentration: 12.5uM -0.0222 | [6]; compound concentration: 25uM -0.0898 | [6]; compound concentration: 50uM -0.0629 | [6]; compound concentration: 100uM -0.0253 | [6]; compound concentration: 200uM -0.0679 | [7]; compound concentration: 0.78uM -0.0702 | [7]; compound concentration: 1.56uM 0.0356 | [7]; compound concentration: 3.13uM 0.00372 | [7]; compound concentration: 6.25uM -0.00489 | [7]; compound concentration: 12.5uM -0.0481 | [7]; compound concentration: 25uM -0.0408 | [7]; compound concentration: 50uM -0.128 | [7]; compound concentration: 100uM -0.121 | [7]; compound concentration: 200uM -0.242 | [8]; compound concentration: 0.78uM -0.0701 | [8]; compound concentration: 1.56uM 0.0195 | [8]; compound concentration: 3.13uM 0.0203 | [8]; compound concentration: 6.25uM 0.0759 | [8]; compound concentration: 12.5uM -0.0293 | [8]; compound concentration: 25uM -0.0731 | [8]; compound concentration: 50uM -0.0138 | [8]; compound concentration: 100uM -0.119 | [8]; compound concentration: 200uM -0.256 | [9]; compound concentration: 50uM -0.0734 | [9]; compound concentration: 200uM -0.969 | [10]; compound concentration: 50uM -0.249 | [10]; compound concentration: 200uM -0.82 | [11]; compound concentration: 50uM -0.128 | [11]; compound concentration: 200uM -0.446 | [12]; compound concentration: 50uM -0.553 | [13]; compound concentration: 50uM -0.193 | [13]; compound concentration: 200uM -0.435 | [14]; compound concentration: 50uM -0.101 | [14]; compound concentration: 200uM -0.202 | [15]; compound concentration: 50uM -0.221 | [16]; compound concentration: 50uM -0.225 | [17]; compound concentration: 50uM 0.0933 | [17]; compound concentration: 200uM -0.622 | [18]; compound concentration: 50uM -0.15 | [18]; compound concentration: 200uM -0.284 | [19]; compound concentration: 50uM -0.229 | [20]; compound concentration: 50uM -0.00568 | [20]; compound concentration: 200uM -0.248
active: [12]; compound concentration: 200uM -1.59 | [15]; compound concentration: 200uM -1.31 | [16]; compound concentration: 200uM -1.96 | [19]; compound concentration: 200uM -1.13

Source: the supplement of paper PMC11732987, “Enantioselective OTUD7B fragment discovery through chemoproteomics screening and high-throughput optimisation” (Communications Chemistry, 2025)
